# Assay outcomes as filed in PubChem BioAssay.
# DAX1 inh-1 – blocks DAX1 repression of SF-1 activated StAR promoter. 1.1% of 370,000 active. HEK293T StAR-luciferase reporter, SF-1/DAX-1 repression relief. inhibition, % at 6.8 µM;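 active = inhibition above the mean over all tested compounds plus 3 SD, cut at about 3.6% in these data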;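 also: 0% = DAX-1 cells with DMSO and 100% = cells lacking DAX-1 with DMSO; higher inhibition means more luminescence from relief of DAX-1 repression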
# hgDAF12 agonist – activates the H. glycines DAF-12 receptor ligand-binding domain. HEK293 GAL4-hgDAF12 UAS-luciferase reporter, agonist luminescence; normalized to butyrate control. activation, % at 6.8 µM. 1.8% of 370,000 active. AID 687014;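 active = activation above a cutoff set at the mean of all screened compounds plus 3 SD, cut at about 10% in these data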;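 also: 0% = DMSO wells and 100% = sodium butyrate wells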
# DAX1 inh-2 – inhibitors of human orphan nuclear receptor DAX1 (NR0B1); HEK293 Gal4-DAX1 luciferase reporter, luminescence; 0.99% of 340,000 active; P51843; AID 504766; inhibition, % at 6.75 µM;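 active = inhibition above the mean over all tested compounds plus 3 SD, cut at about 4.2% in these data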;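 also: 0% = DAX1-transfected cells with DMSO and 100% = empty-vector control cells with DMSO; inhibition shows as a rise in luminescence from relieved DAX1 repression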
# Target sequence (P51843 207-470 limits assumed): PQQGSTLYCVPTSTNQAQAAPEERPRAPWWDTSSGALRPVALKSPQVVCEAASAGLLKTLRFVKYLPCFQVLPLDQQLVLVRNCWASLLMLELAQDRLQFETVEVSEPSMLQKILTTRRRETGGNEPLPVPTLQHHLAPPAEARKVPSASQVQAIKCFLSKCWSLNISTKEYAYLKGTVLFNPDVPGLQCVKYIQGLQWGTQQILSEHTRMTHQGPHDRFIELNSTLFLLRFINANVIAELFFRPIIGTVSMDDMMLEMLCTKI
# ssDAF-12 act – S. stercoralis DAF-12 activation, primary screen. HEK293 ssDAF-12/GRIP1 lit1-tk-luc reporter, luminescence; % of 3 µM dafachronic acid response. activation, % at 6.8 µM. 1% of 370,000 active;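 active = activation above the mean over all tested compounds plus 3 SD, cut at about 0.9% in these data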;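 also: 0% = DMSO-only wells and 100% = 3 µM delta7-dafachronic acid wells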
# SMARCA2 act – increases SMARCA2 function in MMTV reporter cells | MG213 cells, MMTV-luciferase reporter, dexamethasone, overnight | activation, % at 9.1 µM | 1% of 370,000 active | AID 652017; in the data active = activation above about 7.8%;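 also: 0% = vehicle wells and 100% = reference activator wells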
# hcDAF12 agonist – activates DAF-12 receptor from parasite H. contortus; activation, % at 6.8 µM; HEK293 hcDAF-12 lit1-tk-luc reporter, luminescence; 0% DMSO, 100% Δ7-dafachronic acid; 1.4% of 370,000 active; AID 652067;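 active = activation above the mean of all tested compounds plus 3 SD, cut at about 5.5% in these data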;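 also: 100% = response to 3 µM Δ7-dafachronic acid high control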
# The depositor's hits bear a star; . = no result shown. Sampled rows, rich in hits. Any-hit rate of the full collection: about 4.8%.
SMILES,DAX1 inh-1,hgDAF12 agonist,DAX1 inh-2,ssDAF-12 act,SMARCA2 act,hcDAF12 agonist
O=c1c(-c2ccco2)nc2ccccc2n1C(c1ccccn1)c1nc2ccccc2[nH]1 (stereo unspecified),1,4,.,1.1*,-6,3
OC(c1ccccc1)(c1ccccc1)C1CCN(CCCNc2cccc(OC(F)(F)F)c2)CC1,0,0,.,1,-9,-2
CCS(=O)(=O)N1CCN(Cc2ccccc2OC)CC1,1,-1,0,1.2*,-3,1
CN1OC[C@@H]2CN(C(=S)Nc3cc(C(F)(F)F)cc(C(F)(F)F)c3)[C@H](c3ccccc3Br)C[C@@H]21,-2,-2,.,-1,-3,1
COc1ccc2ccccc2c1CN1CCN(C)CC1,0,-2,4.7*,0,-4,-1
Cn1ccc(NC(=O)c2ccc(Cl)cc2)n1,3,7,0,-1,0,0
S=c1[nH]nc(Nc2ccc(Cl)cc2)s1,1,1,0,-1,3,-1
CC(C)OC(=O)C1=CNCC(C)(C)c2c1[nH]c1cc(F)ccc21,.,2,.,0,.,3
COc1ccccc1N1CCN(/N=C\c2ccccc2)CC1,1,5,5.1*,-1,1,3
CC(=O)OCCC(CC(C)C)NC(=O)[C@H](CC(C)C)NC(=O)OCc1ccccc1 (stereo partly specified),.,0,.,-1,.,2
CN(C)CCCNC(=O)CC1C[C@H](C(=O)N2CCOCC2)[C@@]2(CCC3CCCC3)c3[nH]c4ccccc4c3CCN2C1=O (stereo partly specified),3.7*,2,4.3*,0,-5,0
CC(C)c1ccc(C2c3[nH]c4ccccc4c3C[C@H]3C(=O)N(c4ccccc4C(=O)N4CCC(C(=O)O)CC4)C(=O)N23)cc1 (stereo partly specified),0,4,3,-1,1,5.8*
Cn1cccc1C(=O)C(=O)Nc1ccccc1,3.8*,13*,1,1.0*,4,5
Cc1cc(C)nc(N/N=C/c2ccc(Cl)cc2)n1,0,2,5.0*,-1,-3,0
c1ccc(CNc2nc(-c3cccnc3)cs2)cc1,0,11*,1,-1,2,0
CNc1nc(CC(C)=O)ns1,0,-1,0,-1,0,0
CCOC(=O)/C(C#N)=C\C1=C(N2CCCC2)CC(C)(C)OC1,-1,-2,-1,-1,-2,-1
Fc1cccc(/C=N/Nc2ccccn2)c1,2,2,2,0,5,2
Cc1cc(NS(=O)(=O)c2ccc(NC(=S)NCc3ccccc3)cc2)no1,0,0,6.5*,-1,-1,-1
Cn1c(-c2ccccc2)cccc1=O,0,1,1,1.3*,-2,1
CC(=O)c1cnc(Nc2ccc(C)cc2)s1,2,9,4.7*,-1,1,1
C[C@@H]1CCCCO[C@H](CN(C)C(=O)CCC(F)(F)F)[C@H](C)CN([C@@H](C)CO)C(=O)c2cc(NS(=O)(=O)c3ccc(Cl)cc3)ccc2O1,-1,-1,.,-2,0,-2
Cc1cccc(Cn2cc(COC(=O)NCCc3ccccc3)nn2)c1,0,2,.,-1,0,-1
Cc1cc(-c2nnc(CCC(=O)NCc3ccc(F)c(F)c3)o2)no1,0,3,4.3*,1.9*,-1,0
S=C1NC2=C(CCCC2=C2SCCCS2)C(c2ccccc2)N1 (stereo unspecified),0,-3,-1,-1,2,-1
SMILES,DAX1 inh-1,hgDAF12 agonist,DAX1 inh-2,ssDAF-12 act,SMARCA2 act,hcDAF12 agonist
CCOC(=O)[C@]12CCCCC/C=C\1N(Cc1ccc(OC)cc1)C(=O)[C@H]2CC(=O)N1CCC(c2ccccc2)CC1,0,-2,.,-1,-2,2
CC(=O)COC(=O)C1CCN(S(=O)(=O)c2cc([N+](=O)[O-])ccc2Cl)CC1,0,0,4.3*,-1,0,1
O=C1c2ccccc2NC(c2ccc3c(c2)OCO3)N1O (stereo unspecified),1,9,2,0,4,4
C[C@@H]1CN(c2ccc(N3CCNC[C@@H]3C)cc2C#N)C[C@H](C)O1,0,1,.,-1,-1,-1
N/C(=N\OC(=O)CCCOc1ccc(Cl)cc1Cl)c1ccccn1,1,0,0,-2,-3,0
O=C(CSc1nc2ncccc2[nH]1)NCc1ccccc1,-1,0,4.7*,-1,0,-2
CC(=O)c1ccc(-n2c(-c3cc(-c4ccco4)[nH]n3)n[nH]c2=S)cc1,0,-2,5.6*,-1,1,-1
C[C@@H]1CN([C@@H](C)CO)C(=O)c2cc(-c3cccnc3)cnc2O[C@H]1CN(C)C(=O)c1cccc(F)c1,0,0,6.5*,0,5,0
Cc1nn(-c2cccc(Cl)c2)c(Cl)c1/C=N/NC(=O)c1cccs1,1,11*,4.7*,0,2,2
Cc1ccc(C(=O)N(CCN2CCCCC2)CC2CCCN(C3CCCC3)C2)s1 (stereo unspecified),4.4*,7,0,0,3,3
COc1cccc(CN(C)C(=O)Cc2c[nH]c3ccccc23)c1,1,7,0,1,2,6.1*
COc1cc(-c2nnc(-c3cc(-c4ccccc4)nc4ccccc34)o2)cc(OC)c1OC,0,0,2,1.2*,-4,1
N/C(=N\O)c1ccc(Oc2ccccc2Cl)c([N+](=O)[O-])c1,-1,3,5.4*,-2,-2,-1
COC(=O)c1ccc2nc(-c3ccccc3)c(Cc3ccc(C)cc3)n2c1,2,6,.,0.9*,5,5
CCOC(=O)C1=C(C(=O)OCC)C2N(Cc3ccccc3)c3ccccc3[C@@]23C[C@@H](C(=O)OC)N(S(=O)(=O)c2ccc(C(F)(F)F)cc2)C3=N1 (stereo partly specified),0,1,.,-1,5,2
Cc1ccc(C(=O)Nc2ccncc2)c(Cl)c1,-1,2,-2,-1,5,-1
O=C(N[C@@H](Cc1cccnc1)C(=O)N1CCC[C@H]1C(=O)NCCc1ccccc1Cl)c1ccccc1,0,-1,.,-1,-2,-1
CCOc1ccc(CCN2C(=S)N([C@@H](Cc3ccccc3)CN3CCC[C@@H]3CN3C(=S)NC[C@@H]3CC(C)C)C[C@@H]2Cc2ccccc2)cc1,0,0,.,-2,3,-1
CC(Sc1nnc(C2CC2)n1-c1ccccc1)C(=O)N1CCCC1 (stereo unspecified),0,13*,1,-1,-2,0
O=C(NCc1ccc(Cl)cc1)OCCN1C(=O)CCC12CCC(c1ccccc1)CC2 (stereo unspecified),-1,-1,.,-1,-4,-1
C/C(=N\NC(=O)c1nn(C)cc1Br)c1cccc(NC(=O)C(C)(C)C)c1,1,8,4,0,3,0
O=C(C(=O)N1CCC(CNS(=O)(=O)c2ccc(F)c(F)c2)CC1)c1cc2ccccc2o1,-1,1,.,-1,-6,-1
O=C(NC(=S)NNS(=O)(=O)c1ccccc1)c1cccnc1,0,-3,0,1.1*,-1,2
